# Source: the supplement of paper PMC6555819
# System: VDR:RXRa (NR concentration 270 nM, RXRa partner concentration 90 nM)
# Assay: PBM binding z-score (relative to random genomic background probes); higher = stronger binding; sequences stand for … in GC…GCGATTGACAGCGTAGAATGAAGG
# Experimental: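 Protein-binding microarray (Agilent 4x180K custom design, double-stranded 60-nt probes: 5' GC cap, 34-nt variable region, 24-nt constant primer region; full probe sequence given). Purified or IVT nuclear receptor:RXRα heterodimers (3:1 NR:RXRα, mostly 270:90 nM) or homodimers were incubated for 1 h in PBS with 2% milk and no ligand, then detected with Alexa488 antibodies. Fluorescence from o1-orientation probes (~5 replicates averaged) was converted to z-scores against 500 random hg19 background probes. Variable regions are seed direct-repeat (DR0–DR5) sites, all their single-nucleotide variants and half-site ablations.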
row,Sequence,PBM binding z-score
1,AGAACGAGGGCAATGAGGTGATAGCACGGGTGGC,3.78
2,TGAATGAGGTTATAAGATCAAGGAACGTTGCAAA,1.1
3,CGAACTAGGTAAGAACAGGACAGTGAAGGATGAT,-0.253
4,TGTCAAAGTTGAAAGGTAACGTAAGTATCCACAC,0.996
5,CCTGCTAGGTCAGTGGTCAGCTAAAGCAGCTCGC,-0.183
6,AGTCAAAGTTCAGGACGAGCTAACGTAAAGCACG,1.8
7,CAAACTAGGTCAAGAGGTCAACGTCCGCTTCCCG,5.97
8,CCTGCTTGGTCATGGTCAGCTAATCTACAGTATG,-0.22
9,CATACTAGGTCACCGGAAGGTCAAAGTCCGCATG,6.08
10,AGTATGAGGTTATACGTAGATCAGGGAAGAAAGT,1.34
11,AATACAGGGTCATCGTAGGCCAGCGTACGCACAG,5.21
12,CCGACTGGGGCAAAGGTTACCATTCTCAGTACGA,1.43
13,TCTTGTAGATCAAACAGGTTAAGAAAGCCTGAGT,0.979
14,TTACCGAGGTGAGCTGAGGTCGTTGATCCAACTC,4.51
15,TTACCAAGGTGAAGGTCGATGATCCCTCTGTAGA,0.54
16,CCGACTGGGCCAAGGTCATTGATCAGTCAAAGCA,3
17,TAGAGTAGGTTAGGGGCATTCAGAATGGCGTCGA,1.06
18,TAGCATAGGTCATTCAGGGGCCAGTATAGAAAGC,4.18
19,CCTTACGGGTCAAGATTATAGCACGGGTGGTACG,2.9
20,ACTATTAGTTGAGACGAGGGCAACCCATAGGTTG,0.697

row,Sequence,PBM binding z-score
1,CTTGCTAGGTCATGGTCAGCTAATCTACAGTATG,1.59
2,TCGCCTAGGTCATTCAGGGGCCAGTATAGAAAGC,3.06
3,TCATATAGGTAAAAGGGGAAAGTCGGTGTGGTAA,0.861
4,ATCTCTTGGTAAAGATAGTTCAGTGAATGCAAAT,0.811
5,TTAATGAGGTTATAAGATCAGGGAACGTTGCAAA,1.27
6,ACTAGCAGGCCAAGGGTCGCTCAAGATTAGTCCG,0.00609
7,CGTCCAAGGTTAGAGAGGTCAGTGAATGCCGAGT,5.7
8,CCTAGCAGGCCAACCTGGGTCACTCAAGGCTTGA,1.15
9,TCTTGTAGATCAACAGGAGGCTAAGAAAGATCGA,-0.0159
10,CCTACTGGGCCATCAAGTCATTGATATCAACGTT,-0.0971
11,AGTCAAAGTGCACTAGGTAACGTAAGATTCAGCT,0.166
12,ACTATTAGGTGAGACGAGGGCAACCGATAGGTTG,1.77
13,GTGCCAAGGTGAATAGGTCGTTGATGAGTAGGCG,0.576
14,GCTATTGGTTGAAAGGGCAACCGAATGATTCTCG,0.563
15,ATACCAAGGCGATCGTGAGGTCGTTGATACTAAC,1.51
16,ACAAGTTGGTCAGCTGAGGTCACACACAATTCGG,4.66
17,GGAACGAGGGCATGTTGATAGCAGAGTTTGATGG,0.929
18,ATCGAAAGGACGAGGTGAGTATAGAGAAAGGGAA,-0.203
19,ATCTAAAGGTCGAGGTGAGTATAGAGAAAGGGAA,3.08
20,TATGCAGGGTCAAAGGCCAGAGTACGAATGTCGA,4.61
